What is called inhibition is the change of the read-out against control, counted positive when it falls.

Active and inactive are the calls of the source.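 How the source made its calls, unless noted: active means NADPH fluorescence slope more negative than the mean of all samples by about 3 SD, 99.7% confidence; inactive means the rest.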

Test [1] can be described thus: inhibitors of TNFa-induced NFkB p65 translocation, primary screen, imaging, HUVEC, MLSMR starter and 10KST1 sets (AID 438;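 active means inhibition above 20% together with a positive visual image hit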;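 further: compound added about 3h40 before a 20 min TNFalpha stimulation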;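 on inhibition: signal is the nuclear over cytoplasmic p65 intensity ratio per well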). The settings on record: HUVEC TNFa-induced p65 nuclear translocation; cell count: measured here: nuclei count (cytotoxicity indicator), at 2.08 µM; inhibition: at 2 µM, stronger effect = higher value, 0% TNFa-plus-vehicle, 100% no-TNFa wells.
Test [2] can be described thus: inhibitors of mutant huntingtin aggregation, primary screen, imaging, exon1htt(103Q)mCFP cells, high-content imaging (AID 483;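 active means visual image review flags a hit and inhibition of aggregation exceeds 20%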;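 further: compound exposure lasted 3 days before fixation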;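 on nuclei count: percent of the per-plate median nuclei count of sample wells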). The settings on record: exon1htt(103Q)mCFP cell line, aggregate imaging, at 2 µM; inhibition of aggregation: stronger effect = higher value; nuclei count: measured here: cell count, toxicity.
Test [3] is described as follows: inhibitors of E-selectin induction by TNFa, primary screen, imaging, HUVEC, immunofluorescence, MLSMR starter and 10KST1 sets (AID 487;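 active means visually confirmed hit in the image check and inhibition above 20%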;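 on inhibition: signal is fraction of cell area covered by stained E-selectin grains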;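 on nuclei count: 100% = median nuclei count of all wells on the same plate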). The settings on record: HUVEC TNFalpha-induced E-selectin immunofluorescence imaging, at 2 µM; inhibition: stronger effect = higher value; nuclei count: measured here: cell number, toxicity.
Test [4] in a line: DUSP6 inhibitors restoring Erk phosphorylation by chemical complementation, primary imaging in DUSP6-transfected HeLa (AID 609;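 active means compounds giving at least 50% inhibition in the cell-based MKP-3 phosphatase rescue imaging test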;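 on inhibition: phospho-Erk level distribution per well compared with pooled transfected vehicle control wells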). The settings on record: HeLa MKP-3 transfected, phospho-Erk imaging KS statistic, at 10 µM, cells stimulated with TPA for 15 min.
Test [5] has as its target Dual specificity protein phosphatase 6 (Homo sapiens) (UniProt Q16828). The test is described as above. The settings on record: HeLa MKP-3 transfected, phospho-Erk imaging KS statistic; at 10 µM; stronger effect = higher value; cells stimulated with TPA for 15 min.
Test [6] addresses Voltage-gated potassium channel subunit beta-2 (Rattus norvegicus) (UniProt P62483). Briefly: KvBeta enzyme negative modulators, primary screen, biochemical, NADPH fluorescence (AID 622;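 active means fluorescence slope higher than the sample average by over 3 SD, cut at about -0.22 in these data, passing the limit was not always enough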;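 further: slope of raw intensity against log time taken from 70 to 1610 s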). The settings on record: recombinant KvBeta, 4-cyanobenzaldehyde reduction, at 10 µM, stronger effect = higher value.
Test [7] shares this target. Briefly: KvBeta positive modulators, primary screen, biochemical, NADPH fluorescence (AID 623).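 Further: fluorescence intensity change per second fitted from 20 to 320 s.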 The settings on record: Recombinant KvBeta, NADPH fluorescence decrease slope, 10 min; at 10 µM; stronger effect = lower value.
The target of test [8] is Alpha-2C adrenergic receptor (Homo sapiens) (UniProt P18825). The experiment in a line: modulators of alpha2C/GIRK thallium flux, primary screen, cell-based, HEK293 alpha2C/GIRK1/2 (AID 624;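 active means fluorescence slope after compound addition differing from the mean of all screened samples at 99.7% confidence, in either direction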;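 further: slope of fluorescence ratio to pre-addition baseline per second over 15 to 24 s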). The settings on record: thallium flux BTC fluorescence, at 10 µM, actives lie on both sides.
A short description of test [9]: inhibitors of larval lipid processing in zebrafish, primary screen, whole organism, PED6 fluorescence, gall bladder and intestine (AID 686;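 active means a full or partial loss of lipid-probe fluorescence in the fish gall bladder, intestine or both, judged by eye; inactive means no fluorescence loss, or compound toxic to the fish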;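 further: larvae 5 to 7 days old with five fish per well; signal comes from phospholipase A2 cleavage of quenched PED6 carried via bile; overnight exposure to compound and PED6 before scoring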). The settings on record: Zebrafish larvae PED6 lipid processing, fluorescence scoring; screened at 20 µM (by protocol).
A short description of test [10]: inhibitors of Chlamydomonas gravitaxis, primary screen, whole organism, Chlamydomonas reinhardtii, WT vs cilia-less mutant, absorbance, 96-well (AID 463189;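 active means inhibition at or above 50% relative to wild type and mutant plate controls; inactive means inhibition below 50%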;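 further: 0% = wild type cc124 cells in DMSO and 100% = ciliumless bld1 mutant cells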). The settings on record: OD600 absorbance, 2 days, at 10 µM, stronger effect = higher value.
A short description of test [11]: inhibitors of Sendai virus-induced IRF3 signaling, primary screen, TLR/RLR signaling modifier project, cell-based, Sendai virus stimulus, luciferase, 10K MLSCN set (AID 602276;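 active means inhibition at or above 50% at 10 µM; inactive means inhibition below 50%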;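 further: firefly luciferase from ISG56 promoter only with Renilla not read in this screen; 0% = Sendai virus plus DMSO and 100% = medium plus DMSO without virus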). The settings on record: HEK293 RL24 IRF3 luciferase reporter, at 10 µM, stronger effect = higher value.
The nature of test [12]: inhibitors of poly I:C-induced TLR3 signaling, primary screen, cell-based, poly I:C stimulus, luciferase, 10K MLSCN set (AID 602277;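 active means inhibition of the reporter signal at or above 50%; inactive means inhibition below 50%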). The settings on record: HEK293-TLR3 RL24 IRF3 luciferase reporter, at 10 µM, stronger effect = higher value. In general terms: Reporter assays use an easily measured gene product as a stand-in for the process of interest.
In test [13] the target is Muscarinic acetylcholine receptor M4 (Homo sapiens) (UniProt P08173). Briefly: compounds altering M4/GIRK thallium flux, either direction, primary screen, M4 allosteric agonist project, cell-based, HEK293 M4/GIRK, BTC-AM (AID 625;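 active means fluorescence slope after compound addition differing from the mean of all tested samples at 99.7% confidence, mostly higher but some lower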;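 further: thallium influx through GIRK channels coupled to M4 in HEK293 cells with BTC-AM dye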). The settings on record: at 10 µM, actives lie on both sides.
[14] abbreviates: measured here: cell density z-score.
[15] abbreviates: measured here: nuclear c-Myc green intensity z-score.
Setting [16] is: measured here: nuclear pErk red intensity z-score, stronger effect = higher value.

Dual specificity protein phosphatase 6 (Homo sapiens), sequence (Q16828 whole entry, looked up): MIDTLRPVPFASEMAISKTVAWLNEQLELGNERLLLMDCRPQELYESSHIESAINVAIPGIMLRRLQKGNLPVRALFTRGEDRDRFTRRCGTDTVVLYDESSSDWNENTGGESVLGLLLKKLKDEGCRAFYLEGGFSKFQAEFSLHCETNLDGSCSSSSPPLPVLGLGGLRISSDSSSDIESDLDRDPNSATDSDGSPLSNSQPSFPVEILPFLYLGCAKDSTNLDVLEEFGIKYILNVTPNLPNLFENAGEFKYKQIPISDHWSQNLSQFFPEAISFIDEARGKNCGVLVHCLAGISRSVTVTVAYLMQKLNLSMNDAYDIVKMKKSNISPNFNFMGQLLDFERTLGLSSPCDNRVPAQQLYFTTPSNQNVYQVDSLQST
Voltage-gated potassium channel subunit beta-2 (Rattus norvegicus), sequence (P62483 whole entry, looked up): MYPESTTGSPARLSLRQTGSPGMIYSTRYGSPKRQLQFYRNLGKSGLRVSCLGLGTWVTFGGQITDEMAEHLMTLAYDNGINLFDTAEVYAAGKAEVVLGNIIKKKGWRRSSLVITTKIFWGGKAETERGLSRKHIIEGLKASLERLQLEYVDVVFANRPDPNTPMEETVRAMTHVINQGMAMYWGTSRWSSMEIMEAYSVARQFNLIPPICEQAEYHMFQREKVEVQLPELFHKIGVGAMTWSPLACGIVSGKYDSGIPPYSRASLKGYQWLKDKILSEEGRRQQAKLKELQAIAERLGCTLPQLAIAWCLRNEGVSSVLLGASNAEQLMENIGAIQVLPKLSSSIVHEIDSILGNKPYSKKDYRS
Alpha-2C adrenergic receptor (Homo sapiens), sequence (P18825 whole entry, looked up): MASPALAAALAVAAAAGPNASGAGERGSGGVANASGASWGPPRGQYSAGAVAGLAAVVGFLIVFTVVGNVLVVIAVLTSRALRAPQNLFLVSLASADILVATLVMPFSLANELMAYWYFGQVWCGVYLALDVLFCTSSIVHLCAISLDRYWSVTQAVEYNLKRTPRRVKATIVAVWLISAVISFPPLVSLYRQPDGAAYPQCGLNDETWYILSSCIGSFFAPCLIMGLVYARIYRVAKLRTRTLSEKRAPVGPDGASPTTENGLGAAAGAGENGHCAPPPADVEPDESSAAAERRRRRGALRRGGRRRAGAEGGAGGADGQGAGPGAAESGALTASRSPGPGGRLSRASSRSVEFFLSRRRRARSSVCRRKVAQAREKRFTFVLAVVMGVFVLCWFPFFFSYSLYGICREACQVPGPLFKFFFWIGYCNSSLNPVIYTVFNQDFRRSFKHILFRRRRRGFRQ
Muscarinic acetylcholine receptor M4 (Homo sapiens), sequence (P08173 whole entry, looked up): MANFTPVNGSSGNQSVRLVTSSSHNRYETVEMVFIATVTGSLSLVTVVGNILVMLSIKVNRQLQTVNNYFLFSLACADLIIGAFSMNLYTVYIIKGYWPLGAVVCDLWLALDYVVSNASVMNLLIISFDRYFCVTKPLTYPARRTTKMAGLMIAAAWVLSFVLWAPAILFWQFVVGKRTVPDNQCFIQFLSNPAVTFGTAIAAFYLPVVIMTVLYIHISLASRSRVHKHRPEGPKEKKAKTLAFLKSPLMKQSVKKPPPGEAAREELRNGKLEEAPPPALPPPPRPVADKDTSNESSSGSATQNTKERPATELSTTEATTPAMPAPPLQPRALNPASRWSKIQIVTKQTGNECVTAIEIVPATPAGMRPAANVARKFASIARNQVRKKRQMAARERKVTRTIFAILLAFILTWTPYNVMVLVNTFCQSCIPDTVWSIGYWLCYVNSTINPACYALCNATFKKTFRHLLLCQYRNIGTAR

For `CC[C@]1(O)CC2CN(CCc3c([nH]c4ccccc34)[C@@](C(=O)OC)(c3cc4c(cc3OC)N(C=O)[C@H]3[C@@](O)(C(=O)OC)[C@H](OC(C)=O)[C@]5(CC)C=CCN6CC[C@]43[C@@H]65)C2)C1` (stereo not given in full), the cell count in test [1] was 496. The inhibition was 31.7% (active) in test [1]; -122% (inactive) in test [3]; 27.9% (inactive) in test [5]; -2.94% (inactive) in [10]; 32.7% (inactive) in test [11]; 85.7% (active) in [12]. Besides, the inhibition of aggregation in test [2] was -69.9% (inactive). In addition, the nuclei count was found to be 1.5% in [2] and 76.8% in [3]. The z-score in test [4] (setting [14]) was 0.276; in test [4] (setting [15]), -0.499; in test [4] (setting [16]), 1.19. Moreover, the fluorescence slope in test [6] is -0.439 (inactive). The NADPH fluorescence slope in test [7] is -3.8e-07 (inactive). For the same compound, in test [8], the slope is 0.00563 (inactive). The compound was called inactive in test [9].

Take `OCCNC1=NCCN1`: the cell count in test [1] was found to be 552. In addition, the inhibition in test [1] is -6.3% (inactive); in test [3], -4.8% (inactive); in [5] it was -3.98% (inactive); in [10], -5.29% (inactive); in [11] it was 17.3% (inactive); in test [12], 20.3% (inactive). The inhibition of aggregation in test [2] is 28.8% (active). For the same compound, the results for the nuclei count in test [2] and in [3] were 104% and 146%, respectively. Also, the z-score was -0.706 in [4] (setting [14]), -1.05 in test [4] (setting [15]) and 0.931 in test [4] (setting [16]). In addition, the fluorescence slope in test [6] is -0.523 (inactive). Also, the NADPH fluorescence slope in [7] was -7.4e-05 (inactive). Also, the slope in test [8] was 0.00539 (inactive). Moreover, the result in test [9] was inactive.

For the compound `Cc1c(O)c(CN2CCCC(C)C2)cc2c3c(c(=O)oc12)CCC3` (stereo not given), the cell count in test [1] turned out to be 695. For the same compound, the inhibition was -6.3% (inactive) in [1]; 30.2% (inactive) in test [3]; -8.95% (inactive) in test [5]; 0.622% (inactive) in [10]; 13.6% (inactive) in test [11]; 16% (inactive) in test [12]. The inhibition of aggregation in test [2] was -0.7% (inactive). Further, the results for the nuclei count in [2] and in test [3] were 102% and 136%, respectively. Further, the z-score in [4] (setting [14]) was -0.479; in [4] (setting [15]), 2; in [4] (setting [16]), 1.18. Besides, the fluorescence slope in [6] is -0.0135 (inactive); in [13], 0.00443 (inactive). The NADPH fluorescence slope in test [7] is 8.2e-07 (inactive). The outcome in test [9] was inactive.

For the compound `O=C(Nc1ccc2c(c1)OCO2)c1cncc(Br)c1`, the cell count in test [1] came to 613. Further, the inhibition in test [1] is -11% (inactive); in test [3], -29.9% (inactive); in test [5], 19.1% (inactive); in test [10], -3.07% (inactive); in test [11] it was -15.3% (inactive); in [12] it was -51.1% (inactive). The inhibition of aggregation in test [2] was -11.9% (inactive). Moreover, the nuclei count came out at 87.1% in test [2] and 149% in test [3]. For the same compound, the figures for the z-score in [4] (setting [14]), in [4] (setting [15]) and in [4] (setting [16]) were 1.08, -0.36 and -1.03, respectively. Further, the fluorescence slope in [6] is -0.419 (inactive). Besides, the NADPH fluorescence slope in [7] is -3.7e-05 (inactive). Moreover, in test [8], the slope is 0.00513 (inactive). Further, the compound was classed as inactive in test [9].

`COc1cccc(OC)c1OCCN1CCN(C(=O)c2ccco2)CC1`: the cell count in [1] was 361. Moreover, the inhibition in [1] was -3.1% (inactive); in test [3] it was -24.8% (inactive); in test [5], 13.2% (inactive); in test [10], -8.27% (inactive); in [11], 11.8% (inactive); in [12] it was 17.9% (inactive). Also, the inhibition of aggregation in test [2] was 10.7% (inactive). For the same compound, the nuclei count in test [2] was 104%; in test [3], 102%. In addition, the values for the z-score in [4] (setting [14]), in test [4] (setting [15]) and in [4] (setting [16]) were 0.154, 0.0392 and -1.87, respectively. Besides, the fluorescence slope in test [6] was -0.538 (inactive). Besides, the NADPH fluorescence slope in test [7] is -6.4e-05 (inactive). Further, in test [8], the slope is 0.00433 (inactive). Besides, in test [9], the call was inactive.

The values above are taken from PubChem BioAssay.
